# Most compounds without a hit are left out; they make up all but 12% or so of the library.
# Lmaj promast: Leishmania major promastigote growth inhibition, primary screen; inhibition, % at 10 µM; 200,000 compounds, 9% hits; Leishmania major promastigotes, resazurin fluorescence viability; in the data active = inhibition above about 50%;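 also: promastigotes grown with compound for 44 hours at 28 °C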
# WT yeast gro inh: growth inhibition of WT strain, primary screen, mitochondrial fusion inhibitor project, WT and mutant strains, chemical genetic. mitochondrial fusion phenotypic screen. inhibition, % at 10 µM. 190,000 compounds, 2.1% hits. AID 1362, 2008; in the data active = inhibition above about 58%; tested in S. cerevisiae
# Ins promoter up: insulin promoter activators in MIN6 cells, imaging, high-content screening, mouse beta cells; 190,000 compounds, 0.3% hits; MIN6 insulin promoter-GFP reporter; stronger effect = higher value; z-score at 5 µM;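 active = z-score above 3 at 5 µM with at least 500 cells counted in the well; inconclusive = wells under 500 cells, flagged as cytotoxic or low count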
# ROMK primary: ROMK potassium channel modulators, primary screen, cell-based, thallium flux, MLSMR library; B-score at 10 µM; 130,000 compounds, 2% hits; Tet-inducible ROMK, thallium flux fluorescence; actives lie on both sides; ATP-sensitive inward rectifier potassium channel 1 (Homo sapiens), P48048;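 active = signal ratio slope over the read window, or its plate-corrected B-score, at least 3 SD from the plate mean, either direction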;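 also: B-score of the F/F0 ratio slope over 7 to 12 s after thallium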
# Target sequence (P48048 whole entry, looked up): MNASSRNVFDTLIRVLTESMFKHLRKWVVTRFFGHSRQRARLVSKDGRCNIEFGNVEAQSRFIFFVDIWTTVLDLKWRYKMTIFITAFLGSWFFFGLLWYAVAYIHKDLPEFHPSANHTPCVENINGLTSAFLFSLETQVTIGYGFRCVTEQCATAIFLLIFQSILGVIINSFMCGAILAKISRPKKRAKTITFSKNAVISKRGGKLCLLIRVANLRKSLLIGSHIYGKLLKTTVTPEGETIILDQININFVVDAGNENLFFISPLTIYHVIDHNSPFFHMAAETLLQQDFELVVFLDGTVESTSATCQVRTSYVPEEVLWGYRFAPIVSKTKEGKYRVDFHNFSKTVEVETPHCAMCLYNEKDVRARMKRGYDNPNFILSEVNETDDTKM
# KCC2 mod: KCC2 cotransporter modulators, thallium flux, primary screen, cell-based, HEK293 KCC2, FluoZin-2 fluorescence, MLSMR. Solute carrier family 12 member 5 (Homo sapiens), Q9H2X9. KCC2 cells, thallium flux FluoZin-2 fluorescence. B-score of Tl+ flux slope (higher = more flux/activation; lower = inhibition) at 10 µM. 190,000 compounds, 2.2% hits. AID 1456, 2008;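 active = thallium flux slope and its plate-corrected score both differing from the plate sample mean at a set confidence after two filtering rounds, in either direction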;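 also: slope of fluorescence scaled to starting intensity during 10 to 20 s after thallium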
# Insulin prom inh: inhibitors of insulin promoter-driven GFP, primary screen, imaging, TRM-6 cells (human fetal islet line), eGFP reporter, cell count; AID 1273, 2008; reporter expression induced with tamoxifen; inhibition, % at 2 µM; 130,000 compounds, 0.9% hits;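 active = inhibition above the mean plus 3 SD, with well images judged a real hit on visual review, cut at about 60% in these data, passing the limit was not always enough; inconclusive = inhibition over the cutoff but images rejected on review; inactive = inhibition not above the cutoff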
# KCC2 secondary: KCC2 modulators in sodium-free buffer, confirmation, cell-based, HEK293 KCC2, thallium flux, secondary assay; shares compounds with KCC2 mod; FluoZin2 fluorescence; stronger effect = higher value; normalised thallium flux (F/F0 slope) at 10 µM; 3,700 compounds, 15% hits; AID 1713, 2009;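 active = thallium flux slope above the same plate's solvent-only control mean plus 3 SD; inconclusive = the two replicate wells disagree; inactive = no significant difference from solvent-only control wells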
# KCC2 bumet counter: thallium flux persisting under bumetanide in KCC2 cells, confirmation, counter-screen for KCC2 modulator project, cell-based, HEK293 KCC2, FluoZin2, secondary assay 3; shares compounds with KCC2 mod; HEK293-KCC2 + bumetanide/ouabain; stronger effect = higher value; normalized thallium flux at 10 µM; 3,700 compounds, 49% hits;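 active = thallium entry rate above the same plate's blocked-transporter control wells by more than 3 SD; inconclusive = the two repeat wells disagree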;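 also: raw slope of fluorescence over initial fluorescence between 10 and 20 s after thallium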
# KCC2 secondary2: KCC2 modulators without ouabain present, confirmation, cell-based, HEK293 KCC2, thallium flux, FluoZin2, secondary assay 2 | shares compounds with KCC2 mod | thallium flux FluoZin2 fluorescence; actives lie on both sides; F/F0 rise rate, 10–20 s post-thallium | normalized thallium flux at 10 µM | 3,700 compounds, 23% hits | AID 1715, 2009;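 active = thallium flux slope more than 3 SD above or below the plate's solvent-only control mean, mostly below; inconclusive = the two repeat wells disagreed; inactive = no significant shift from solvent-only controls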;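 also: raw slope with 0.1% DMSO as baseline and bumetanide as block control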
# HEK293 Tl flux: thallium flux modulation in parental HEK cells, confirmation, counter-screen for KCC2 modulator project, cell-based, counterscreen 1; HEK293 parental cells, thallium flux FluoZin2, ouabain; baseline-ratio fluorescence slope, 10–20 s after thallium; thallium flux rate (normalised fluorescence) at 10 µM; AID 1716, 2009; 3,700 compounds, 46% hits; shares compounds with KCC2 mod;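 active = thallium flux rate significantly above the same plate's solvent-only control wells, beyond their mean plus 3 SD; inconclusive = the two replicate wells gave conflicting results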
# KCC2 retest ouab: KCC2 inhibitors and activators, ouabain retest, confirmation, HEK-KCC2 cells | 3,700 compounds, 48% hits | shares compounds with KCC2 mod | HEK293-KCC2, thallium flux FluoZin2 fluorescence; bidirectional: low = inhibitor, high = activator | raw Tl+ flux slope (below DMSO = inhibition, above = activation) at 10 µM;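 active = thallium flux slope beyond 3 SD from same-plate DMSO control mean in most replicates, usually higher, sometimes lower; inconclusive = repeat tests gave conflicting results; inactive = no significant difference from controls in most replicates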;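 also: slope of initial-normalized fluorescence between seconds 10 and 20 after thallium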
# HEK293 Tl flux2: native HEK Tl+ uptake effects, second counter-screen – HEK cells, counterscreen 2, counter-screen for KCC2 modulator project, confirmation; shares compounds with KCC2 mod; HEK293 parental, thallium flux FluoZin-2 fluorescence slope; thallium flux slope at 10 µM; 3,700 compounds, 33% hits; AID 1718, 2009;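 active = thallium flux slope above the same plate's solvent-control mean plus 3 SD in both duplicate wells; inconclusive = duplicate wells that disagreed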;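 also: run without ouabain in cells lacking the KCC2 cotransporter; slope of fluorescence scaled to its starting value between 10 and 20 s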
# Numbers without * were called inactive; ? = inconclusive; . = not tested or not shown.
SMILES,Lmaj promast,WT yeast gro inh,Ins promoter up,ROMK primary,KCC2 mod,Insulin prom inh,KCC2 secondary,KCC2 bumet counter,KCC2 secondary2,HEK293 Tl flux,KCC2 retest ouab,HEK293 Tl flux2
CC(=O)N(Cc1ccccn1)Cc1ccco1,.,.,0.27,.,0.22,.,.,.,.,.,.,.
CN1CCN(C2OC(=O)c3ccccc32)CC1 (stereo not given),-6,57,.,2.5,0.82,50,.,.,.,.,.,.
O=c1oc2ccccc2c(Nc2ccc(F)cc2)c1[N+](=O)[O-],4,7,-0.55,0.14,-3.4*,-69,0.0058,0.0046,0.029,0.0063*,0.017,?
CC(C)n1nnnc1SCC(=O)Nc1ccccc1N1CCOCC1,.,-10,.,.,.,.,.,.,.,.,.,.
Cc1ccc(S(=O)(=O)NCCSCc2ccccc2)cc1,-3,14,.,.,-1.5,-15,.,.,.,.,.,.
Cc1sc2ncnc(N3CCN(C(=O)c4ccco4)CC3)c2c1C,10,3,.,-1.4,-1.7,-38,.,.,.,.,.,.
Nc1ccc2oc(-c3cccs3)nc2c1,-5,6,1.2,0.83,-3.9*,.,0.007,0.0052,0.031,0.0084,0.019,0.011
Cc1ccc(-c2csc(NC(=O)C3CC(=O)N(Cc4ccco4)C3)n2)cc1 (stereo not given),4,16,-0.26,0.018,-4.3,19,.,.,.,.,.,.
CCOC(=O)N1CCN(C(=O)COc2ccc(S(=O)(=O)NCC(C)C)cc2C)CC1,-2,-6,0.55,0.04,.,-25,0.0087,0.0064,0.028,0.0068,0.021,0.0093
CCOC(=O)C1CCCN(c2ccc(NC(=O)c3snc4c(=O)[nH]c(C)nc34)cc2)C1 (stereo not given),-2,12,0.12,.,-0.42,16,.,.,.,.,.,.
O=C(Nc1ccccc1)N1CCCN(Cc2ccccc2F)C1,8,17,-0.27,-0.82,.,0,.,.,.,.,.,.
CCCCC(NC(C)=O)c1nc2ccccc2n1CCCC (stereo not given),7,15,0.2,.,6*,.,0.0056,0.0041,0.029,?,0.019,0.0098
CS(=O)(=O)N(CC(=O)N/N=C/c1cc([N+](=O)[O-])ccc1Cl)c1ccccc1,13,13,0.36,-0.56,0,-3,.,.,.,.,.,.
Cc1cc(C2C(C#N)=C(N)SC(N)=C2C#N)c(C)s1,1,8,-0.56,.,-0.49,-185,.,.,.,.,.,.
Cc1ccc(C(=O)CSc2nnc(C)s2)cc1,-10,-5,0.89,0.012,-0.088,7,.,.,.,.,.,.
N#CC1=C(S)N=C(N)C(c2nc(-c3ccccc3)cs2)C12CCCCC2 (stereo not given),-8,-15,0.61,-1,-3.9*,.,0.0094,0.006,0.022*,0.0069,0.016*,0.0097
O=C(Nc1ccccc1N1CCOCC1)c1ccccc1NS(=O)(=O)c1ccc(F)c(F)c1,2,12,0.22,.,-1.4,-7,.,.,.,.,.,.
COc1ccc(-c2c(C(F)(F)F)oc3cc(OCC(=O)Nc4ccccc4C(F)(F)F)ccc3c2=O)cc1OC,1,-22,-1.7,.,0.24,.,.,.,.,.,.,.
O=C1C2C3C=CC(C3)C2C(=O)N1CCCCCCN1C(=O)C2C3C=CC(C3)C2C1=O (stereo not given),10,2,0.77,0.31,-0.86,-75,.,.,.,.,.,.
C=CCNC(=S)Nc1sc2c(c1C#N)CCCC2,58*,2,0.13,0.37,13*,-105,0.0065,0.021*,0.03,0.018*,0.027*,0.012*
CS/C(=C/[N+](=O)[O-])Nc1cccc2c1C(C)CC2(C)C (stereo not given),16,-13,0.1,-0.8,-5.1*,.,0.0083,?,0.032,0.0068,0.014*,0.011
COc1ccc(CN(C(=O)c2cc3ccccc3oc2=O)C2CCCC2)cc1,46,5,.,-0.89,-5.1*,13,0.0077,0.0043,0.031,?,?,0.011
Cc1c(Cl)cccc1NC(=S)N1CCN(Cc2ccccc2)CC1,9,-3,.,.,.,-25,.,.,.,.,.,.
COc1ccc(-n2cc(-c3ccc(Cl)cc3)[nH]c2=S)cc1,.,.,1.4,.,5.7*,.,0.025*,0.013*,0.03,0.0093*,0.019,0.011
O=C(NC(=S)Nc1nc(-c2ccccc2)cs1)c1cccs1,-5,8,0.89,-0.5,4.3,0,.,.,.,.,.,.
SMILES,Lmaj promast,WT yeast gro inh,Ins promoter up,ROMK primary,KCC2 mod,Insulin prom inh,KCC2 secondary,KCC2 bumet counter,KCC2 secondary2,HEK293 Tl flux,KCC2 retest ouab,HEK293 Tl flux2
Cc1ccc(C)c(N(C)C(=O)COc2cc(=O)n(C)c3ccccc23)c1,-2,-2,-0.46,.,-4.1*,.,0.0082,0.0055,0.029,0.0063,0.021,0.0092
CCc1ccc(Nc2nnc(SCc3cc(=O)n4ccsc4n3)s2)cc1,-8,3,.,-0.87,-8.5*,25,0.0085,0.0055,0.021*,0.0057,0.011*,0.0094
CCCC1S/C(=N/N=C/c2ccc(OC)cc2)N(Cc2ccc(OC)cc2)C1=O (stereo not given),7,16,-0.02,.,.,-23,.,.,.,.,.,.
Cc1ccc([N+](=O)[O-])cc1NC(=O)CN(C(=O)c1ccc(Cl)cc1)C1CCCCC1,33,11,-0.28,.,0.12,.,.,.,.,.,.,.
CC(=O)Nc1cc(C(=O)N(C)Cc2ccco2)ccc1Sc1ccc(Cl)cc1,0,7,0.26,0.21,-1,-45,.,.,.,.,.,.
COc1cccc(-c2cc(C(=O)N3CCc4ccccc4C3)no2)c1,0,36,-0.2,.,3.4*,-12,0.0086,0.0058,0.029,0.007,0.02,0.0094
O=C(NCCCN1CCOCC1)c1cc(Cl)ccc1[N+](=O)[O-],-2,-12,-0.11,.,1.1,-8,.,.,.,.,.,.
